Measured values taken from PubChem BioAssay.
Unmarked numbers belong to inactive results. For some assays here: Entries with a potency or affinity are not part of this list. Active and inactive are the calls of the source. Unless noted, how the calls were made is not given here.

How the values were obtained:
[1] = antimalarial activity against Dd2 strain (AID 2302;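 active means growth inhibition above 50% at the single 2 µM test dose, taken to imply half-maximal potency below 2 µM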;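 further: 0% = DMSO untreated growth and 100% = chloroquine plus artemisinin killed control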); details: P. falciparum Dd2 in RBCs, LDH growth readout, 72 h; at 2 µM; stronger effect = higher value
[2] = human hepatoma cell viability loss – ATP luminescence, cytotoxicity control for P. falciparum antimalarial project, primary screen (AID 2303;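 active means inhibition above 50%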;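 further: 0% = DMSO wells and 100% = digitonin-killed cells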); details: HepG2 viability, 24-48 h, at 10 µM, stronger effect = higher value
[3] = target: L-lactate dehydrogenase (Plasmodium falciparum (isolate CDC / Honduras)) (UniProt Q27743); test: PfLDH activity inhibition – cell lysate, 3D7 strain, counter-screen for P. falciparum growth inhibition project (AID 2304);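 further: 0% = vehicle and 100% = reference inhibitor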; details: P. falciparum 3D7 crude extract, LDH APAD/NBT absorbance; at 2 µM; stronger effect = higher value
L-lactate dehydrogenase (Plasmodium falciparum (isolate CDC / Honduras)), sequence (Q27743 whole entry, looked up): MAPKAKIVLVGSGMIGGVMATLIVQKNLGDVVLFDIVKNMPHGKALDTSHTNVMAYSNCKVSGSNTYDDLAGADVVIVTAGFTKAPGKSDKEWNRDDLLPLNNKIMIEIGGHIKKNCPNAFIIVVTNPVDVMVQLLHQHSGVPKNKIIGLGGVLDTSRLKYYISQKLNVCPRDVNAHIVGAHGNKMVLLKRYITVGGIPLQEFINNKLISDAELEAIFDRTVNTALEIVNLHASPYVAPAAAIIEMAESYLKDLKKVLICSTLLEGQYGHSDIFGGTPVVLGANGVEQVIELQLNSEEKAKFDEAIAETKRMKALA

[4] = inhibition of 3D7 malaria parasite growth – strain 3D7 (AID 2306);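 further: 0% = DMSO wells and 100% = chloroquine plus artemisinin control wells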; details: P. falciparum 3D7 erythrocytic growth, LDH absorbance, 72 h; at 2 µM; stronger effect = higher value
[5] = target: Calcium-dependent protein kinase 1 (Plasmodium falciparum (isolate 3D7)) (UniProt P62344); test: PfCDPK1 kinase inhibitors, biochemical, TCAMS library (AID 1159585; cut-off not given, nearly all actives have IC50 up to about 0.98 µM;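 further: inhibitors leave more ATP so luminescence rises with inhibition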); details: recombinant PfCDPK1, Kinase-Glo ATP depletion luminescence
Calcium-dependent protein kinase 1 (Plasmodium falciparum (isolate 3D7)), sequence (P62344 whole entry, looked up): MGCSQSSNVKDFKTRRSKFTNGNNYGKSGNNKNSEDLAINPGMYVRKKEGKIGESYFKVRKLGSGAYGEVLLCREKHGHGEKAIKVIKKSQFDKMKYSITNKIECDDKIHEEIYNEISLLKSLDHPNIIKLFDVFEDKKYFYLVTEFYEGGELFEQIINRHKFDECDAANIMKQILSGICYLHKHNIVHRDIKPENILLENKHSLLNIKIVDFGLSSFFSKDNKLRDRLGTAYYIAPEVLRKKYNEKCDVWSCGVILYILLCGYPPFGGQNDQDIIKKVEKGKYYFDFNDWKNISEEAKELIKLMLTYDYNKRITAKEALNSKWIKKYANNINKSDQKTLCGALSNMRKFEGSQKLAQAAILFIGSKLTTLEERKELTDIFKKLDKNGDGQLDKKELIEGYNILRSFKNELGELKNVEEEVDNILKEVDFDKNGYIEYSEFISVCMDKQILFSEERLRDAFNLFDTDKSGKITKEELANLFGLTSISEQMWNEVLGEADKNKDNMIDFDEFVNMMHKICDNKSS

[6] = target: Plasmodium falciparum protein kinase 6 (PK6, PF3D7_1337100) (UniProt Q8IDW1); test: PfPK6 kinase inhibitors, biochemical, TCAMS library (AID 1159586); details: recombinant PfPK6, Kinase-Glo ATP depletion luminescence
Plasmodium falciparum protein kinase 6 (PK6, PF3D7_1337100), sequence (Q8IDW1 1-305): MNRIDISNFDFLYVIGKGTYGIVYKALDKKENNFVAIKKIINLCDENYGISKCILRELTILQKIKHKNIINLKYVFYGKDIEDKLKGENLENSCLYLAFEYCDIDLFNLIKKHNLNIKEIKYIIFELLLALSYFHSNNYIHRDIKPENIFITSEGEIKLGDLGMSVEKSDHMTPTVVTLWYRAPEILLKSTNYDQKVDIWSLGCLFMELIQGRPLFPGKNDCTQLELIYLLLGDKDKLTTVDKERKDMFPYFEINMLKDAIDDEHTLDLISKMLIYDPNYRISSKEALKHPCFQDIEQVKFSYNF

[7] = target: Protein kinase 7 (PK7), Plasmodium falciparum 3D7 (PF3D7_0213400) (UniProt Q7YTF7); test: inhibition of Plasmodium PK7 catalytic activity – biochemical, TCAMS antimalarial set, Kinase-Glo luminescence (AID 1159587); details: recombinant PfPK7, Kinase-Glo ATP depletion luminescence
Protein kinase 7 (PK7), Plasmodium falciparum 3D7 (PF3D7_0213400), sequence (Q7YTF7 1-343): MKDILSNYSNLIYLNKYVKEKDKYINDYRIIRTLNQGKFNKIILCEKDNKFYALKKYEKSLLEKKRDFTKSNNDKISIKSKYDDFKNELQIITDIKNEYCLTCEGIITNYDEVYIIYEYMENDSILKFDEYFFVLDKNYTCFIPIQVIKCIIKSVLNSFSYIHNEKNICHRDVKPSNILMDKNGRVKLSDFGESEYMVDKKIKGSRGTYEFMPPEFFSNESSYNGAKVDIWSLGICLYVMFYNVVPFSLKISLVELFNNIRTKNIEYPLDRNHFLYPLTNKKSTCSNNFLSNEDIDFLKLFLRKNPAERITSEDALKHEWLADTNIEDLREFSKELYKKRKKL

[8] = target: Calcium-dependent protein kinase 4 (Plasmodium falciparum (isolate 3D7)) (UniProt Q8IBS5); test: PfCDPK4 kinase inhibitors, biochemical, TCAMS library (AID 1159588; cut-off not given, nearly all actives have IC50 up to about 0.91 µM); details: recombinant PfCDPK4, Kinase-Glo ATP depletion luminescence
Calcium-dependent protein kinase 4 (Plasmodium falciparum (isolate 3D7)), sequence (Q8IBS5 whole entry, looked up): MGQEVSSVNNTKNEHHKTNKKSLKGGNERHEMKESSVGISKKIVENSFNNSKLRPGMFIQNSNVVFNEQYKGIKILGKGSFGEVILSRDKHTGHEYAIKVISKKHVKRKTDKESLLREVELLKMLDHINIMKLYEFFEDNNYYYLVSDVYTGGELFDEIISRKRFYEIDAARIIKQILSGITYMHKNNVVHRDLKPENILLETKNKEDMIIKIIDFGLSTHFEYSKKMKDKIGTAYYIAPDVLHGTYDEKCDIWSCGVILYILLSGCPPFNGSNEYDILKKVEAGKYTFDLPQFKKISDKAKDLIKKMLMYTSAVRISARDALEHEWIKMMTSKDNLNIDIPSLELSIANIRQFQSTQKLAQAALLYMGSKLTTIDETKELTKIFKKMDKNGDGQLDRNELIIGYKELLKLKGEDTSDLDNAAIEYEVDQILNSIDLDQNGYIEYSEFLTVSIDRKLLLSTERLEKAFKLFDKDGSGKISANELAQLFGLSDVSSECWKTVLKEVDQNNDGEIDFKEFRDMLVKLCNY

| Compound | growth inhibition [1] | inhibition [2] | inhibition [3] [%] | growth inhibition [4] | outcome [5] | outcome [6] | outcome [7] | outcome [8] |
| --- | --- | --- | --- | --- | --- | --- | --- | --- |
| Cc1cc2nc(/N=C(\N)NC(=O)NC3CCCCC3)nc(C)c2cc1C | 98% (active) | 20% | 2 | 94% (active) | inactive | inactive | inactive | inactive |
| COc1ccccc1CCNc1nc(C)cc(N[C@@H](Cc2ccccc2)C(=O)NCCOc2ccccc2)n1 | 76% (active) | 20% | 4 | 101% (active) | inactive | inactive | inactive | inactive |
| CC(C)(Oc1ccc(Cl)cc1)C(=O)NCCC1CCN(CCCCCNC(=O)/C=C/c2ccc(Cl)c(Cl)c2)CC1 | 37% | 73% (active) | -1 | 87% (active) | inactive | inactive | inactive | inactive |
| CCOCc1cnc(C)nc1NCC(=O)c1c(C)[nH]c2cc(C)ccc12 | 76% (active) | 8% | 4 | 89% (active) | inactive | inactive | inactive | inactive |
| CC(C)NCc1ccc(-c2ccc(NS(=O)(=O)c3cccc4cccnc34)cc2)cc1 | 45% | 27% | -4 | 90% (active) | inactive | inactive | inactive | inactive |
| CN(C)CC(O)C(O)(c1ccccc1)c1ccc(F)cc1 (stereo not given) | 10% | -10% | 4 | 93% (active) | inactive | inactive | inactive | inactive |
| Cc1ccc(C2CCN(CCCCNC(=O)c3ccc(NC(=O)c4ccc(Cl)cc4)cc3)CC2)c(C)c1 | 10% | 23% | -1 | 96% (active) | inactive | inactive | inactive | inactive |
| Cc1noc(C)c1-c1cccc(CNCc2cccc(-c3cccc(-c4nc5ccccc5[nH]4)c3)c2)c1 | 54% (active) | 22% | 2 | 102% (active) | inactive | inactive | inactive | inactive |
| O=C(Nc1cccc(-c2ccc(-c3nc4ccc(C(F)(F)F)cc4[nH]3)cc2)c1)c1cnc[nH]1 | 21% | 16% | -3 | 91% (active) | inactive | inactive | inactive | inactive |
| CCOc1cc(C(=O)N[C@@H](Cc2ccccc2)[C@H](O)CNCc2cc(OC)cc(OC)c2)cc(N2CCCCS2(=O)=O)c1 | 98% (active) | -2% | 5 | 100% (active) | inactive | inactive | inactive | inactive |
| COc1cccc(Nc2nnc(SCC(=O)NNC(=O)c3ccccn3)s2)c1 | 95% (active) | 52% (active) | -1 | 99% (active) | inactive | inactive | inactive | inactive |
| c1ccn2c(Sc3ncnc4sccc34)ncc2c1 | 100% (active) | -14% | 2 | 100% (active) | inactive | inactive | inactive | inactive |
| CC(C)(C)c1ccc(-c2cc3c(ccc4nc(N)nc(N)c43)[nH]2)cc1 | 100% (active) | 100% (active) | 5 | 101% (active) | inactive | inactive | inactive | inactive |
| CCc1ccc2c(c1O)CCN(C)C2Cc1ccccc1Cl (stereo not given) | 99% (active) | 13% | -3 | 99% (active) | inactive | inactive | inactive | inactive |
| CC(C)(C)c1ccc(S(=O)(=O)Nc2ccccc2N2CCOCC2)cc1 | 60% (active) | 11% | 1 | 90% (active) | inactive | inactive | inactive | inactive |
| COc1cc(NC(=O)N2CCc3ccc(OCCN4CCCCC4)cc32)cc(C(F)(F)F)c1 | 93% (active) | 9% | 6 | 101% (active) | inactive | inactive | inactive | inactive |
| O=C(Nc1cccc(-c2ccc(-c3nc4ccccc4[nH]3)s2)c1)c1ccncc1 | 29% | 67% (active) | -9 | 92% (active) | inactive | inactive | inactive | inactive |
| C#CCCC(=O)Nc1cccc(-c2cccc(-c3nc4c(C)cccc4[nH]3)c2)c1 | 29% | 30% | -3 | 97% (active) | inactive | inactive | inactive | inactive |
| Cc1ccc(CNC(=O)[C@H](Cc2ccccc2)Nc2cc(C)nc(Nc3ccccc3)n2)cc1 | 91% (active) | 16% | 1 | 101% (active) | inactive | inactive | inactive | inactive |
| C[C@H](NC(=O)c1c(CN2CCC(N3CCCCC3)CC2)c(-c2ccccc2)nc2cc(O)ccc12)C1CCCCC1 | 72% (active) | 77% (active) | 0 | 99% (active) | inactive | inactive | inactive | inactive |

| Compound | growth inhibition [1] | inhibition [2] | inhibition [3] [%] | growth inhibition [4] | outcome [5] | outcome [6] | outcome [7] | outcome [8] |
| --- | --- | --- | --- | --- | --- | --- | --- | --- |
| COc1cc2nc(NCCCN3CCCCC3)nc(NCc3ccccc3)c2cc1OC | 3% | 12% | 1 | 102% (active) | inactive | inactive | inactive | inactive |
| O=C(Nc1ccc2c(c1)CCN2C1CCN(Cc2ccc(F)cc2Cl)C1)c1ccco1 (stereo not given) | 96% (active) | 4% | 2 | 97% (active) | inactive | inactive | inactive | inactive |
| COc1cc2nc(N3CCC(CNC(=O)/C=C/c4ccccc4F)CC3)nc(N)c2cc1OC | 88% (active) | -4% | 5 | 100% (active) | inactive | inactive | inactive | inactive |
| Cc1ccc(Nc2nc(C)cc(N3CCN(c4ccccc4)CC3)n2)cc1 | 72% (active) | 4% | 3 | 93% (active) | inactive | inactive | inactive | inactive |
| Oc1ccc(CN2CCC(NCc3cccc4ccccc34)CC2)cc1 | 8% | 8% | -3 | 97% (active) | inactive | inactive | inactive | inactive |
| Cc1cccc2[nH]c(-c3cccc(-c4cccc(CNCc5cccc(N)c5)c4)c3)nc12 | 73% (active) | 14% | 1 | 101% (active) | inactive | inactive | inactive | inactive |
| COCCNCc1ccc(-c2ccc(CNC3CCN(Cc4ccccc4)CC3)cc2)cc1 | 61% (active) | 22% | -4 | 100% (active) | inactive | inactive | inactive | inactive |
| Cc1cccc(Nc2nccc(NCC(O)c3cccc(C(F)(F)F)c3)n2)c1 (stereo not given) | 94% (active) | 25% | -2 | 100% (active) | inactive | inactive | inactive | inactive |
| COc1ccc(CNCc2ccccc2)cc1-c1ccc(S(=O)(=O)NCCN2CCCC2)s1 | 62% (active) | 32% | 0 | 101% (active) | inactive | inactive | inactive | inactive |
| CCC(C)CNC(=O)CN1CN(c2ccccc2)C2(CCN(C(=O)c3ccc(Br)cc3)CC2)C1=O (stereo not given) | 88% (active) | 10% | -2 | 88% (active) | inactive | inactive | inactive | inactive |
| COCCn1c(Sc2ncnc3sccc23)nc2ccccc21 | 72% (active) | -8% | -6 | 95% (active) | inactive | inactive | inactive | inactive |
| COc1ccc(NC(=O)CCNc2cc(C)nc(NCc3ccccc3C)n2)cc1 | 61% (active) | 7% | -1 | 94% (active) | inactive | inactive | inactive | inactive |
| COc1ccc(CCNCCCCCCNCCc2ccc(-c3ccccc3)cc2)cc1OC | 35% | 100% (active) | 1 | 99% (active) | inactive | inactive | inactive | inactive |
| c1ccc2[nH]c(-c3ccc(-c4ccc(CN5CCN(CCN6CCOCC6)CC5)cc4)cc3)nc2c1 | 99% (active) | 43% | -1 | 98% (active) | inactive | inactive | inactive | inactive |
| Cc1cccc(C(=O)Nc2ccc(N3CCCN(Cc4cccc(O)c4)CC3)cc2)c1 | 44% | 2% | -3 | 92% (active) | inactive | inactive | inactive | inactive |
| C[C@H](Cc1ccc(OCCCCCCOc2ccc(C[C@@H](C)NC[C@H](O)c3cccc(Cl)c3)cc2)cc1)NC[C@H](O)c1cccc(Cl)c1 | 99% (active) | 99% (active) | 3 | 99% (active) | inactive | inactive | inactive | inactive |
| CC(=O)c1ccc(S(=O)(=O)N2CCC(C(=O)Nc3ccccc3N3CCCC3)CC2)cc1 | 99% (active) | -3% | -8 | 95% (active) | inactive | inactive | inactive | inactive |
| CC(C)c1ccc(CN2CCC(CNC(=O)c3cc(-c4cccc(Cl)c4)cs3)C2)cc1 (stereo not given) | 43% | 42% | 1 | 99% (active) | inactive | inactive | inactive | inactive |
| CCCC(C)NC(=O)[C@H]1CNCCN1C(=O)CCCc1ccccc1 (stereo not given in full) | 98% (active) | 47% | 4 | 96% (active) | inactive | inactive | inactive | inactive |
| CC(C)N1CCN(C(CN2CCN(CCCOc3ccccc3-c3ccccc3)CC2)c2ccc(F)cc2)CC1 (stereo not given) | 96% (active) | 98% (active) | 5 | 100% (active) | inactive | inactive | inactive | inactive |
